Molecules are shown by their SMILES. Active and inactive are the calls of the source. How the source made its calls: active means hit-call score of the fitted dose curve at least 0.9, where 1 is the maximum; inactive means score below 0.9.

One assay is described as follows: ATG_M_19_CIS: Attagene CIS-FACTORIAL HepG2 Assay for M19 Transcription Factor (Internal Marker) (AID 2282939). The settings on record: HepG2 Attagene CIS-FACTORIAL M19 internal marker reporter; actives raise or lower the signal. In a few lines: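 Background-control endpoint from a multiplexed HepG2 reporter panel. Cells carrying cis-regulated reporter constructs are treated 24 h, then reporter transcripts are amplified, fluorescently labelled and sized by capillary electrophoresis. DMSO defines baseline.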
For `O=C(O)c1cccc(C(=O)O)n1`, the molecule was classed as inactive.
For the molecule `O=P(O)(O)CCC(F)(F)C(F)(F)C(F)(F)C(F)(F)C(F)(F)C(F)(F)F`, the outcome was inactive.
As for `CN(Cc1cnc2nc(N)nc(N)c2n1)c1ccc(C(=O)N[C@@H](CCC(=O)O)C(=O)O)cc1`, the molecule was called inactive.
Same read-out and setting: under `O=C(OC(=O)C(F)(F)C(F)(F)F)C(F)(F)C(F)(F)F` stands “inactive”; under `Cc1cccc2c1ccc1ccccc12`, “inactive”; under `CCCCC(CC)C(=O)OCCOCCOCCOCCOC(=O)C(CC)CCCC` (centres undefined), “inactive”.
Consider `O=C(O)CCC(F)(F)C(F)(F)C(F)(F)C(F)(F)C(F)(F)C(F)(F)F`, for which the outcome was inactive.
Same read-out and setting: for `CCCCCCCCCCCCOC(=O)c1cc(O)c(O)c(O)c1` the value was “inactive”.
The same measure, in the same setting: under `CC(C)(C)c1ccc(CCC=O)cc1` stands “inactive”.
`O=C(O)CN(CCCN(CC(=O)O)CC(=O)O)CC(=O)O`: the molecule was classed as inactive.
The same measure, in the same setting: for `Cc1ccccc1C(OCCN(C)C)c1ccccc1` (centres undefined) the value was “inactive”; for `CC(C)(C)C1CCCCC1O` (centres undefined), “inactive”.
On the same count and under the same terms, for `c1ccc(CNc2ncnc3c2ncn3C2CCCCO2)cc1` (centres undefined) the value was “inactive”.
On the same count and under the same terms, for `C=CC(=C)CC/C=C(\C)CCC=C(C)C` the value was “inactive”.
Consider `Clc1ccc(Nc2nnc(Cc3ccncc3)c3ccccc23)cc1`, for which the call was inactive.
Same read-out and setting: for `CCOC(=O)CN[C@@H](C(=O)N1CC[C@H]1C(=O)NCc1ccc(/C(N)=N/O)cc1)C1CCCCC1` the value was “inactive”; for `CC1CNCC(C)O1` (centres undefined), “inactive”.
In the case of `Cc1cc(Cc2cc(C)cc(C(C)(C)C)c2O)c(O)c(C(C)(C)C)c1`, the call was inactive.
On the same count and under the same terms, under `CCC(=O)C=Cc1ccc(OC)cc1` stands “inactive”.
On the same count and under the same terms, under `CC=O` stands “inactive”.
For `CCCCCCCCCCCCCCCCCC[N+](C)(C)Cc1ccccc1`, the outcome was inactive.
Same read-out and setting: for `Nc1cc(Cl)c(-c2cc(Cl)c(N)cc2Cl)cc1Cl` the value was “inactive”.
As to `Oc1cccc2c(O)cccc12`, the outcome was inactive.
Still for that read-out and setting: under `CC1CCC(C(=O)O)CC1` (centres undefined) stands “inactive”.
Same read-out and setting: for `CC1=CC(=O)c2ccccc2C1=O` the value was “inactive”.
The same measure, in the same setting: for `CCCCCCCCCCCCCC[n+]1ccccc1` the value was “inactive”.
As for `CCCCCCCCC1CCC(=O)O1` (centres undefined), the outcome was inactive.
Still for that read-out and setting: under `C=CCOCC(CO)(CO)CO` stands “inactive”.
The same measure, in the same setting: for `FC(F)(F)C1(F)C(F)(F)C(F)(F)C(F)(F)C1(F)F` the value was “inactive”.
Still for that read-out and setting: under `Oc1c(Cl)cc(Cl)cc1Sc1cc(Cl)cc(Cl)c1O` stands “inactive”; under `NNc1nc(-c2ccc([N+](=O)[O-])cc2)cs1`, “inactive”; under `O=CC(F)(F)C(F)(F)C(F)(F)C(F)F`, “inactive”.
In the case of `Nc1ccc(O)c(C(=O)O)c1`, the result was inactive.
The same measure, in the same setting: under `Cn1sccc1=O` stands “inactive”; under `O=C1OC(=O)C(F)(F)C1(F)F`, “inactive”.
Same read-out and setting: for `FC(F)(F)C1(F)C(F)(F)C(F)(F)C(F)(F)C(F)(C(F)(F)F)C1(F)F` (centres undefined) the value was “inactive”; for `CCCCCCOC(=O)c1ccc(O)cc1`, “inactive”.

A further assay in a line: ATG_ERE_CIS: Attagene CIS-FACTORIAL HepG2 Assay for Estrogen Response Element (ERE) (AID 2282940). The settings on record: HepG2 ERE cis-reporter, Attagene RNA transcript; actives raise or lower the signal. The procedure, abridged:
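Cells used were human hepatoma HepG2, transfected with multiple reporter transcription units under cis-regulatory promoters. Reporter mRNA, read 24 h post-dosing via fluorescent RT-PCR products on capillary electrophoresis, was fitted bidirectionally relative to DMSO.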
With `O=C(O)c1cccc(C(=O)O)n1`, the outcome was inactive.
On to `O=P(O)(O)CCC(F)(F)C(F)(F)C(F)(F)C(F)(F)C(F)(F)C(F)(F)F`, for which the result was inactive.
Same read-out and setting: under `CN(Cc1cnc2nc(N)nc(N)c2n1)c1ccc(C(=O)N[C@@H](CCC(=O)O)C(=O)O)cc1` stands “inactive”.
The same measure, in the same setting: for `O=C(OC(=O)C(F)(F)C(F)(F)F)C(F)(F)C(F)(F)F` the value was “inactive”.
In general, AC50 refers to the concentration at which the activity in the assay is half-maximal. With `Cc1cccc2c1ccc1ccccc12`, the AC50 was 10.2 µM (active).
`CCCCC(CC)C(=O)OCCOCCOCCOCCOC(=O)C(CC)CCCC` (centres undefined): the result was inactive.
The same measure, in the same setting: under `O=C(O)CCC(F)(F)C(F)(F)C(F)(F)C(F)(F)C(F)(F)C(F)(F)F` stands “inactive”.
Same read-out and setting: for `CCCCCCCCCCCCOC(=O)c1cc(O)c(O)c(O)c1` the value was “inactive”.
Consider `CC(C)(C)c1ccc(CCC=O)cc1`, for which the AC50 is 144 µM (active).
Turning to `O=C(O)CN(CCCN(CC(=O)O)CC(=O)O)CC(=O)O`, the outcome was inactive.
`Cc1ccccc1C(OCCN(C)C)c1ccccc1` (centres undefined): the call was inactive.
The same measure, in the same setting: under `CC(C)(C)C1CCCCC1O` (centres undefined) stands “inactive”.
Same read-out and setting: for `c1ccc(CNc2ncnc3c2ncn3C2CCCCO2)cc1` (centres undefined) the value was “inactive”; for `C=CC(=C)CC/C=C(\C)CCC=C(C)C`, “inactive”; for `Clc1ccc(Nc2nnc(Cc3ccncc3)c3ccccc23)cc1`, “inactive”.
The same measure, in the same setting: for `CCOC(=O)CN[C@@H](C(=O)N1CC[C@H]1C(=O)NCc1ccc(/C(N)=N/O)cc1)C1CCCCC1` the value was “inactive”.
Take `CC1CNCC(C)O1` (centres undefined): the molecule was called inactive.
On the same count and under the same terms, for `Cc1cc(Cc2cc(C)cc(C(C)(C)C)c2O)c(O)c(C(C)(C)C)c1` the value was “inactive”.
Still for that read-out and setting: under `CCC(=O)C=Cc1ccc(OC)cc1` stands “inactive”; under `CC=O`, “inactive”.
Consider `CCCCCCCCCCCCCCCCCC[N+](C)(C)Cc1ccccc1`, for which the molecule was classed as inactive.
As to `Nc1cc(Cl)c(-c2cc(Cl)c(N)cc2Cl)cc1Cl`, the call was inactive.
As for `Oc1cccc2c(O)cccc12`, the AC50 is 12.3 µM (active).
As to `CC1CCC(C(=O)O)CC1` (centres undefined), the half-maximal activity concentration (AC50) is 30.5 µM (active).
Consider `CC1=CC(=O)c2ccccc2C1=O`, for which the molecule was classed as inactive.
For the molecule `CCCCCCCCCCCCCC[n+]1ccccc1`, the call was inactive.
On the same count and under the same terms, under `CCCCCCCCC1CCC(=O)O1` (centres undefined) stands “inactive”.
On the same count and under the same terms, for `C=CCOCC(CO)(CO)CO` the value was “inactive”.
For the molecule `FC(F)(F)C1(F)C(F)(F)C(F)(F)C(F)(F)C1(F)F`, the outcome was inactive.
As for `Oc1c(Cl)cc(Cl)cc1Sc1cc(Cl)cc(Cl)c1O`, the molecule was classed as inactive.
On the same count and under the same terms, under `NNc1nc(-c2ccc([N+](=O)[O-])cc2)cs1` stands “inactive”; under `O=CC(F)(F)C(F)(F)C(F)(F)C(F)F`, “inactive”.
For the molecule `Nc1ccc(O)c(C(=O)O)c1`, the AC50 is 12.3 µM (active).
Regarding `Cn1sccc1=O`, the result was inactive.
Same read-out and setting: under `O=C1OC(=O)C(F)(F)C1(F)F` stands “inactive”; under `FC(F)(F)C1(F)C(F)(F)C(F)(F)C(F)(F)C(F)(C(F)(F)F)C1(F)F` (centres undefined), “inactive”.
With `CCCCCCOC(=O)c1ccc(O)cc1`, the AC50 was 8.86 µM (active).

The values above are taken from PubChem BioAssay (EPA / NIEHS).
